Hit rate of the full screen: of about 5,500 compounds, about 2,000 (36%) were called active. Not shown: some 18% with an inconclusive outcome. Cut-off read from the data, not from the text of the source: active = normalized growth mostly below about 0.91 (no sharp cut-off); inconclusive = no clear call, values can overlap the other calls; inactive = mostly above about 0.92. Some of the results follow.
Assay: chemical genetic growth profiling, strain panel (AID 1159580);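 note: tested at 20 µM; growth read once vehicle control cultures reached saturation at 30 °C; 1 = growth at the plate median or of vehicle wells; lower values mean less growth of the strain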
Details: growth OD

Measured: normalized growth

O=C(NCCSCc1ccc(Cl)cc1)c1ccc(Cl)cc1
inactive: S. cerevisiae deletion strains, locus YAL013W, strain DEP1, hits give low values 0.941 | S. cerevisiae deletion strains, locus YDL101C, strain DUN1, hits give low values 0.915 | S. cerevisiae deletion strains, locus YDR150W, strain NUM1, hits give low values 0.925 | S. cerevisiae deletion strains, locus YEL061C, strain CIN8, hits give low values 1.02 | S. cerevisiae deletion strains, locus YJR043C, strain POL32, hits give low values 0.948 | S. cerevisiae deletion strains, locus YJR075W, strain HOC1, hits give low values 0.954 | S. cerevisiae deletion strains, locus YLR039C, strain RIC1, hits give low values 1.09 | S. cerevisiae deletion strains, locus YLR058C, strain SHM2 (second series), hits give low values 0.972 | S. cerevisiae deletion strains, locus YLR262C, strain YPT6, hits give low values 1.01 | S. cerevisiae deletion strains, locus YML094W, strain GIM5, hits give low values 0.881 | S. cerevisiae deletion strains, locus YMR263W, strain SAP30, hits give low values 0.954 | S. cerevisiae deletion strains, locus YMR307W, strain GAS1, hits give low values 0.849 | S. cerevisiae deletion strains, locus YNL128W, strain TEP1, hits give low values 0.965 | S. cerevisiae deletion strains, locus YNL322C, strain KRE1, hits give low values 0.961 | S. cerevisiae deletion strains, locus YNR030W, strain Alg12, hits give low values 0.936 | S. cerevisiae deletion strains, locus YPL055C, strain LGE1, hits give low values 0.893 | S. cerevisiae deletion strains, locus YPL241C, strain CIN2, hits give low values 1.03 | S. cerevisiae deletion strains, locus YPR135W, strain CTF4, hits give low values 1.07
active: S. cerevisiae deletion strains, locus YBR229C, strain ROT2, hits give low values 0.919 | S. cerevisiae deletion strains, locus YGR078C, strain PAC10, hits give low values 0.902 | S. cerevisiae deletion strains, locus YHR030C, strain SLT2, hits give low values 0.0946 | S. cerevisiae deletion strains, locus YHR087W, strain rtc3, hits give low values 0.903 | S. cerevisiae deletion strains, locus YJL187C, strain SWE1, hits give low values 0.897 | S. cerevisiae deletion strains, locus YLR085C, strain ARP6, hits give low values 0.724 | S. cerevisiae deletion strains, locus YMR219W, strain ESC1, hits give low values 0.932 | S. cerevisiae deletion strains, locus YNL153C, strain GIM3, hits give low values 0.907 | S. cerevisiae deletion strains, locus YNL298W, strain CLA4 (second series), hits give low values 0.684 | S. cerevisiae strains, strain wild type, hits give low values 0.887

From PubChem BioAssay AID1159580 (chemical genetic matrix, 2015)
